High-throughput results (PubChem BioAssay)
KAT2A inh – blocks human GCN5L2 histone acetyltransferase; Q92830; Potency, µM (doses to about 58.9 µM), without a hit: at the top dose activity change, negative = inhibition, hits mostly inhibitors; AID 504327; GCN5L2 HAT assay, ThioGlo1 CoA-SH fluorescence; 0.21% of 390,000 active; further: potency means the concentration at half of the fitted maximal effect; on the % scale 0 is the no-effect control and ±100 the full control effect
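Enzyme at 20nM final was mixed with library compounds for 15 min at room temperature. Peptide H3(1-25) at 75uM, acetyl-CoA at 70uM and ThioGlo1 at 50uM were then added. Plates were read immediately and after 20 min (Ex340nm/Em540nm).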
RECQ1 helicase – RECQ1 (human) helicase inhibition; AID 2549; RECQ1 DNA unwinding, red fluorescence kinetic read; Potency, µM (titrated, usually from 57.3 µM), for inactives: at the highest dose activity, negative = inhibition, most hits filed as inhibitors; P46063; 0.54% of 240,000 active;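 further: potency means the concentration at half of the fitted maximal effect; plate controls were vehicle for no effect and no enzyme for full effect; nearly all actives have a fitted effect of over 30% in size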
Target sequence (P46063 whole entry, looked up): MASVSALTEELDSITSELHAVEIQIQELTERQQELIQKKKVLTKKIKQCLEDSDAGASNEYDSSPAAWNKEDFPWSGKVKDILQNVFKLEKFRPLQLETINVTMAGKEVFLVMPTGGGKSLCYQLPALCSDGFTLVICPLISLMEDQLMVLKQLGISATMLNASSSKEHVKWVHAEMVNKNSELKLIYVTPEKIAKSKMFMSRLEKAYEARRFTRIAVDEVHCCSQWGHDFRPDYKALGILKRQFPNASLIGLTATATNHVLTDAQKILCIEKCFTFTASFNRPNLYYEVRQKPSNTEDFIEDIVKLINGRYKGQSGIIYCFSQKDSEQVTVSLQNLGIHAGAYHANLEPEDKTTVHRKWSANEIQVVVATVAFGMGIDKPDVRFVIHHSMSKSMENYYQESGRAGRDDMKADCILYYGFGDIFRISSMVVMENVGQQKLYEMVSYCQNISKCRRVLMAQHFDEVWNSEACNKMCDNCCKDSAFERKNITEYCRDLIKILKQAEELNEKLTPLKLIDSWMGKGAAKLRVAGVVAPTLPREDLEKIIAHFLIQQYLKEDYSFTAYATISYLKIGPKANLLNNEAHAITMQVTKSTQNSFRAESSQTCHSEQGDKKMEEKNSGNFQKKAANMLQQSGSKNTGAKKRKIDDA
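RECQ1T1 50 nM; forked duplex (20 bp + 30-nt ss tails) 200 nM, ATP 2 mM final; pH 8.0, 2 mM MgCl2, 2.5 ug/ml poly(dI-dC); 15 min compound preincubation; discontinuous kinetic read over 2 h at RT.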
FEN1 inh-1 – inhibitors of human flap endonuclease 1. P39748. Recombinant FEN1 flap cleavage, fluorescence, 15 min. Potency, µM (highest dose often 114 µM), for inactives: at the highest dose activity change, negative = inhibition, actives largely listed as inhibitors. 0.35% of 390,000 active. AID 588795; further: potency means the concentration at half of the fitted maximal effect; on the % scale 0 is the no-effect control and ±100 the full control effect; nearly all actives have a fitted effect of over 65% in size
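FEN1 at 10 nM, compound pretreatment for 15 min (room temperature), 50 nM final substrate to initiate; endpoint reads at 0 and 15 min; DMSO-only plates used as vehicle background.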
APEX1 inh – APE1 (human) endonuclease inhibition; P27695; recombinant APE1, TAMRA/BHQ-2 abasic DNA cleavage fluorescence; Potency, µM (highest dose often 65.8 µM), for the others: at the top dose activity change, negative = inhibition, actives largely listed as inhibitors; 0.35% of 350,000 active;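 further: potency means the concentration at half of the fitted maximal effect; plate controls were vehicle for no effect and reference inhibitor for full effect; nearly all actives have a fitted effect of over 55% in size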
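0.75 nM APE1 + cpd, 15 min RT; start w/ 50 nM TAMRA/BHQ-2 THF-abasic dsDNA; kinetic fluor 525/598 nm ×3 reads @60 s; Δ(read3−read1); normalized to DMSO and NSC13755 control wells.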
BLM helicase inh – Bloom syndrome helicase (human) inhibition; P54132; recombinant BLM DNA unwinding, fluorescence dequenching; Potency, µM (top dose mostly 56.1 µM), for the others: at the highest dose activity change, negative = inhibition, hits mostly inhibitors; 0.2% of 350,000 active; AID 2528;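 further: potency means the concentration at half of the fitted maximal effect; plate controls were vehicle for no effect and no enzyme for full effect; nearly all actives have a fitted effect of over 35% in size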
PI5P4K alpha inh – inhibitors of human PI5P4K alpha. P48426. PI5P4Kalpha enzyme, ADP-Glo luminescence, 60 min; hits give low values. max response, %. 1.2% of 330,000 active; active means max response of -50% or lower; inconclusive means between -30% and -50%; inactive means -30% or higher; further: value at the top dose of about 77 µM; on the % scale 0 is the no-effect control and ±100 the full control effect
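Human PI5P4Kalpha with substrate in 0.038 M HEPES pH 7.4, 0.28 mM EGTA, 0.1% CHAPS, 5% DMSO; reaction started with 5 microM ATP (final), 60 min at room temperature. ADP formed read by ADP-Glo luminescence.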
FEN1 inh-2 – confirmation of human FEN1 inhibitors | FEN1 flap cleavage, TAMRA/BHQ2 fluorogenic DNA substrate | 79% of 880 active | shares compounds with FEN1 inh-1 | Potency, µM, hits mostly inhibitors; further: potency means the concentration at half of the fitted maximal effect; nearly all actives have a fitted effect of over 60% in size
* = called active by the depositor; i = inactive; ? = inconclusive; . = no result shown; [ ] = another dose, or the depositor's remark. The list is not random: actives were taken first. Their share in the collection is about 1.5%. Unless noted, the call rests on the fitted dose curve; in most records, active means well fitted curve in the direction sought with a large enough effect; inconclusive means small, poorly fitted or top-dose-only effect, or another doubt; inactive means no such curve, though single readings can be large; an effect the other way counts as inactive or inconclusive.

SMILES	KAT2A inh	RECQ1 helicase	FEN1 inh-1	APEX1 inh	BLM helicase inh	PI5P4K alpha inh	FEN1 inh-2
C/C(CCN1CCCCc2nc(C)c(C)cc21)=N\O[C@@H](C)c1cc(-c2c(C)cc(C)cc2C)no1	.	i[11.5 µM]	.	?	3%[12.4 µM]	.	.
COc1ccc(-c2nc3c(C(=O)NCCN(C)C)cccc3c3ccccc23)cc1	.	.	32µM*	.	.	-8	34*
Cc1c2cnccc2c(C)c2c1oc1ccccc12	.	.	35µM*	.	.	16	38*
O=C1CN(C(=O)COC(=O)c2ccc([N+](=O)[O-])o2)c2ccccc2N1	-5%	.	?	?	.	-8	19*
O=C(Nc1ccc(NC(=O)c2ccccc2Br)cc1)c1ccccc1	1%	.	1%	-6%	4%	-6	.
N=C1/C(=C\c2ccc(-c3ccc(C(=O)O)cc3)o2)C(=O)N=C2SC=C(c3ccccc3)N12	-2%	?	50µM*	-12%	5%	-70*	?
COCCn1c(C)cc(C(=O)COC(=O)c2cccc(O)c2)c1C	17%	i	-15%	3%	-2%	-7	.
C=CCN1c2ccccc2[C@]23C[C@@H](C(=O)OC)N(S(=O)(=O)c4c(C)noc4C)C2=NC(C(=O)OC)=C(C(=O)OC)[C@H]13	.	-11%[11.5 µM]	.	0%[12.4 µM]	-2%[12.4 µM]	.	.
CCOC(=O)C1CCNC(=O)C1=O (stereo not drawn)	.	.	20µM*	.	.	0	21*
O=c1cc(-c2ccccc2O)oc2cc(O)ccc12	-15%	-12%	.	14%	-12%	.	.
Cc1ccc2nc3[nH]c(=O)[nH]c(=O)c3c(N)c2c1	.	.	?	.	.	-4	60*
NNC(=O)c1oc2nc(-c3ccco3)cc(-c3ccco3)c2c1N	1%	?	50µM*	?	?	-26	38*
O=[N+]([O-])c1ccc(O/N=[N+](\[O-])N2CCCCC2)c([N+](=O)[O-])c1	.	.	0%	.	.	.	.
O=C(COC(=O)c1ccc([N+](=O)[O-])s1)NCc1ccc(F)cc1	-3%	-7%	-10%	32µM*	-18%	-4	6.7*
CN(c1ccccc1)c1ccc(/C=C(/CCC(=O)O)c2nc3ccccc3s2)cc1[N+](=O)[O-]	.	.	50µM*	.	.	?	67*
COc1cccc2c1Oc1ncccc1N(C(=O)CCC(=O)NCc1ccc(OC(C)C)cc1)C2	0%	.	-12%	.	4%	.	.
CCC1CCCCN1CCCNC(=O)c1cc2c(Cl)nc3ccc(C)cc3c2s1 (stereo not drawn)	7%	.	89µM*	.	197%	.	?
Cc1ccccc1-n1c(SCC(=O)c2cc(C)n(C)c2C)nnc1-c1cccnc1	-7%	-13%	-6%	3%	-9%	0	.
CCOC(=O)C1CCCNC1=O (stereo not drawn)	-4%	i	12%	5%	-3%	-2	.
C=CCOc1ccc(Br)cc1/C=C1/SC(=Nc2ccc(C(=O)O)cc2)NC1=O	-12%	i	25µM*	1%	-21%	-72*	?
COC(=O)N1CCN(/[N+]([O-])=N/Oc2ccc([N+](=O)[O-])cc2[N+](=O)[O-])CC1	.	i	5%	2%	-1%	.	.
COc1cc(N/C(N)=N/c2nc(C)cc(C)n2)cc(OC)c1	-24%	.	?	11%	90%	-3	54*
Cc1c(F)cccc1Cn1cnc2c(cnn2C(C)(C)C)c1=O	.	.	5%	-8%	.	.	.
O=C(COC(=O)c1ccc([N+](=O)[O-])o1)NC1CCS(=O)(=O)C1 (stereo not drawn)	-14%	-8%	?	1%	4%	0	7.6*
O=C(N/N=C/c1cccnc1)c1cc(O)c(O)c(O)c1	-20%	.	4µM*	?	-14%	-22	6*
COc1ccc(OC)c(/C=C/c2c3ccccc3cc[n+]2C)c1	.	.	-15%	.	.	.	.
